# Reference: PubChem BioAssay (NCI)
# The panel holds about 79,000 compounds, 15% with a hit somewhere; the sample as a whole holds those more often. A number with no mark means an inactive call. Active and inactive are the calls of the source. Cut-off read from the data, not from the text of the source: active = growth inhibition above about 70%; inactive = the rest.
# Experiments:
# [1] = NCI Yeast Anticancer Drug Screen. Data for the rad50 strain (AID 155);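 note: 0% = growth of vehicle-only cultures of the same strain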; conditions: S. cerevisiae rad50 strain growth inhibition; at 50.0 µM; active compounds read high
# Procedure, shortened: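 Genetically altered yeast (DNA repair pathway); compound treatment; growth inhibition vs vehicle ctrl.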
# [2] = NCI Yeast Anticancer Drug Screen. Data for the mec2-1 strain (AID 157); conditions: S. cerevisiae mec2-1 strain, at 50.0 µM, active compounds read high
# Procedure, shortened: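 Each compound was tested on mec2-1 yeast, a strain altered in DNA damage repair or cell cycle control. Growth inhibition is reported relative to vehicle.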
# [3] = NCI Yeast Anticancer Drug Screen. Data for the sgs1 mgt1 strain (AID 161);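 note: 0% = growth of cultures given vehicle only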; conditions: S. cerevisiae sgs1 mgt1 strain, at 50.0 µM, active compounds read high
# Procedure, shortened: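 Read-out: growth inhibition vs vehicle controls. Cells: mutant yeast strain deficient in DNA damage repair.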
# [4] = NCI Yeast Anticancer Drug Screen. Data for the cln2 rad14 strain (AID 165);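 note: 0% = growth equal to vehicle treated cultures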; conditions: S. cerevisiae cln2 rad14 strain, at 50.0 µM, active compounds read high
# Procedure, shortened: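 Test compounds were added to cln2 rad14 yeast cultures; inhibition of growth was then determined by comparison with vehicle treatment.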
# [5] = NCI Yeast Anticancer Drug Screen. Data for the bub3 strain (AID 167); conditions: S. cerevisiae bub3 mutant strain, at 50.0 µM, active compounds read high
# Procedure, shortened: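 Yeast carrying a defined mutation is treated with each compound, and growth is compared with that of vehicle-exposed cells to give inhibition.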
# [6] = NCI Yeast Anticancer Drug Screen. Data for the mlh1 rad18 strain (AID 175); conditions: S. cerevisiae mlh1 rad18 strain growth inhibition; at 50.0 µM; active compounds read high
# Procedure, shortened: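 Inhibition values reflect reduced growth of mutant yeast versus vehicle-treated controls following compound exposure; the mutations affect DNA damage repair.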
SMILES,growth inhibition [1],growth inhibition [2],growth inhibition [3],growth inhibition [4],growth inhibition [5],growth inhibition [6]
CC1CC(c2ccccc2)=Nc2ccccc2S1 (stereo unspecified),18.2%,12.9%,16.2%,19.5%,6.5%,-9.4%
CC(C)=CCCc1cc(-c2cc(CCC=C(C)C)nc(N)n2)nc(N)n1,3.5%,-10.9%,-3.2%,-7.1%,-22.9%,15.1%
CN1CCN(C(=S)N(C(=O)c2ccc(Cl)cc2)C2CCCCC2)CC1,-67%,-53.4%,-54.8%,-26.4%,-66.9%,-65.7%
Oc1ccccc1/C=N/Nc1nc(N/N=C/c2ccccc2O)nc(N/N=C/c2ccccc2O)n1,25.3%,20.5%,27.4%,16.9%,-6.7%,15.9%
O=C(N/C(=C/c1ccccc1)C(=O)N1CCN(C(=O)/C(=C\c2ccccc2)NC(=O)c2ccccc2)CC1)c1ccccc1,0.9%,-0.45%,-8.05%,-5.7%,-6.8%,-2.95%
S=c1sc2ccccc2n1CN1CCCC1,6.1%,0.05%,29.9%,11.9%,8.3%,-6.65%
CC(=NCc1ccccc1)c1c(C)cc(=O)n(-c2ccccc2)c1O,-12.8%,-6.45%,-6.15%,-70.5%,-24.8%,-12%
CCCCCCCCCCCCCCCCS(=O)(=O)N/N=C(/c1ccc(OC)c(OC)c1)N1CCCCC1,-24.9%,-28.8%,8.6%,1.45%,-18.1%,-7%
COc1ccc(CCn2cnc3ccccc32)cc1,-44.1%,-34.6%,-34.5%,-4.05%,-11.4%,-18.9%
C=CCOC(=O)OCC=C,4%,-8.55%,2%,-3.7%,23.2%,3.1%
CCCN(CCC)C(=S)S,43.1%,7.95%,54.1%,32.7%,23.2%,14.4%
S=C1CNC(=S)CN1,-4.15%,-21.9%,0.7%,8.75%,10.8%,-22.9%
C[C@@H]1CN(c2ccccc2)C[C@H](C)OS(=O)O1 (stereo partly specified),2.65%,-1.95%,-12.8%,-16.6%,-6.95%,-0.7%
CC(C)(C)NC(=O)NCc1cccc(Cl)c1,0.25%,-19.6%,-4.15%,-36.1%,-3%,-3.25%
Cc1ccc(NC(=O)Oc2cccc(C(F)(F)F)c2)cc1,-8.55%,17.4%,23.1%,-12.7%,15.4%,35.6%
C=CCC(O)c1ccc(OC)c(OC)c1 (stereo unspecified),2.55%,-3.3%,-6.3%,-19.1%,3.4%,0.55%
COc1ccc(C2=C/C(=C/c3cccs3)C(=O)O2)cc1,-14.2%,1.45%,-0.15%,-36.9%,3.75%,0.15%
Cc1ccc(N=Nc2ccc(O)c(CN(C)C)c2)cc1,-14.6%,-9.15%,-24.4%,-39.8%,18%,-17.1%
CNc1ccc(Oc2ccccc2)cc1[N+](=O)[O-],-2.2%,6.4%,-11.3%,-34.6%,-9.9%,-11%
S=C1N=C(Cl)/C(=C\c2ccco2)N1,-4.55%,-18%,12.1%,4.2%,15.9%,-20.6%
O=C1c2ccccc2C(C2c3ccccc3C(=O)c3cc(Br)ccc32)c2ccc(Br)cc21 (stereo unspecified),4.25%,-35.1%,-9.5%,-48.9%,-14.1%,-18.2%

SMILES,growth inhibition [1],growth inhibition [2],growth inhibition [3],growth inhibition [4],growth inhibition [5],growth inhibition [6]
N#CC(=Nc1ccccc1N(C(=O)c1ccccc1)C(=O)c1ccccc1)c1ccccc1,-21.3%,-19.4%,-30.4%,2.95%,-51.5%,-38.4%
CCc1ccc2c(c1)/C(=N\NC(N)=O)CCC2,-11.2%,13.5%,-12.8%,-7.6%,9.8%,-9.5%
O=C(O)c1cccc([N+](=O)[O-])c1C(=O)O,15.3%,11.3%,11.4%,7.9%,-1.9%,17.2%
Cc1ccc(Cl)cc1NC(=O)Oc1ccccc1C(=O)OCc1ccccc1,-31.9%,-1.55%,18.5%,-37.3%,20.2%,19.9%
CCC[CH2][Sn]1([CH2]CCC)[O]C2C(CO)OC(n3c(Br)c(C(N)=O)c4c(N)ncnc43)C2[O]1 (stereo unspecified),98.3% (active),98.4% (active),98.7% (active),97.5% (active),97.5% (active),98.5% (active)
Cc1ccc(Nc2ccc(O)cc2)cc1,40.4%,-2.1%,29.5%,-8.25%,-10.8%,26%
CCOc1ccc(N2C(=O)C(=O)C(C#N)(c3nc4ccccc4o3)C(=O)C2=O)cc1,9.25%,33.7%,5.95%,6%,-0.7%,15.2%
O=c1cc(-c2ccccc2)[nH]c2nccn12,-55%,-27.1%,-53.1%,-57.5%,5.85%,-58.7%
C1=CC([P+](Cc2ccccc2)(c2ccccc2)c2ccccc2)CC1 (stereo unspecified),81.8% (active),65.5%,55.9%,-1.55%,52.6%,52.9%
C=C(C)C(=O)O[C@@H]1C[C@@]2(C)O[C@@H]2C[C@H](O)/C(C)=C/[C@H]2OC(=O)C(=C)[C@@H]21,-19.6%,-33.1%,-22.5%,0.35%,-16.5%,-43.1%
CCn1c2c(c3ccccc31)[C@@H](c1ccc(Cl)cc1)CC1C(=O)N(c3ccccc3)C(=O)C21 (stereo partly specified),17.8%,33.3%,14.8%,-8.05%,38.4%,35.5%
CCOC(=O)C(C#N)C1(C(C#N)C(=O)OCC)C(=O)Nc2ccccc21 (stereo unspecified),1.8%,14.6%,19.8%,21.8%,24.7%,32.3%
CCOC(=O)CC1OCCO1,7.65%,-3.35%,-24.7%,5.25%,2.4%,-5.15%
CCc1cccc(NC(=O)c2cc(/C=C/c3ccccc3)[nH]c(=S)n2)c1,-15.9%,-19.4%,6.95%,-1.85%,-6.85%,-12.1%
CCC(=O)c1ccc(O)c(C)c1,4.85%,-2.9%,0.2%,-2.6%,37.7%,2.45%
O=C(c1ccccc1)c1cccs1,-19.3%,-1.9%,-12.7%,-45.6%,-14.5%,-17.9%
O=C(O)CSc1n[nH]c(-c2ccco2)n1,-4.05%,4.25%,3%,14.1%,11.1%,7.7%
CC1(C)C(CBr)=[N+]([O-])C(C)(C)N1O,4.8%,-0.6%,-15.2%,13.6%,-12.9%,21.6%
COc1cc(C=O)ccc1OC(=O)Nc1cc(Cl)ccc1C,6.6%,6.7%,10.8%,5.75%,13.2%,8.85%
COC(=O)[C@@H]1[C@H](O)CC[C@H]2[C@@]1(C)CC[C@@H](C)[C@]2(COC(C)=O)CC(=O)c1ccoc1,-27.1%,-32.2%,-37%,-27.1%,-47.9%,-45.8%
